The results in this text go back to PubChem BioAssay.

Active and inactive are the calls of the source. No rule for the calls is given here. Residues, ends and D or L forms follow the SMILES beside them.

The subject of the test is Aerobactin synthetase IucA (Klebsiella pneumoniae hvKP1). In words: Biochemical IucA enzyme inhibition primary screen of the Spectrum library (AID 1346200).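 Also: 100% = wells without compound and 0% = wells lacking enzyme.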 As to conditions: malachite green pyrophosphate, A620, at 8 µM, active compounds read low.
On to `N[C@@H](Cc1cc(I)c(Oc2cc(I)c(O)c(I)c2)c(I)c1)C(=O)O`, for which the activity remaining is 117% (inactive).

On to `CCOc1ccc2nc3cc(N)ccc3c(N)c2c1`, for which the activity remaining is 96.1% (inactive).

With `C=CC1=C(C(=O)O)N2C(=O)[C@@H](NC(=O)/C(=N\O)c3csc(N)n3)[C@H]2SC1` (stereo in doubt), the activity remaining is 103% (inactive).

On to `CC(C)(O)[C@@H]1CC[C@](C)([C@H]2[C@@H](O)C[C@@]3(C)C4C[C@H](O[C@@H]5O[C@H](CO)[C@@H](O)[C@H](O)[C@H]5O)C5C(C)(C)[C@@H](O[C@@H]6OC[C@@H](O)[C@H](O)[C@H]6O)CC[C@@]56C[C@@]46CC[C@]23C)O1` (stereo partly drawn), for which the activity remaining is 93% (inactive).

For `CC(=O)O[C@@H]1CC2C(C)(C)[C@H](O)CC[C@]2(C)C2CC[C@@]3(C)[C@H](c4ccoc4)OC(=O)C4OC43[C@@]21C` (stereo partly drawn), the activity remaining is 122% (inactive).

For the compound `CN(C)CC[C@H](c1ccc(Cl)cc1)c1ccccn1`, the activity remaining is 90.6% (inactive).

Regarding `C=CCSC[C@@H](N)C(=O)O`, the activity remaining was 98.6% (inactive).

As for `CCCCN1CCCCC1C(=O)Nc1c(C)cccc1C` (stereo not drawn), the activity remaining was 103% (inactive).

On to `COC(=O)[C@H](Cc1ccccc1)NC(=O)[C@@H](N)CC(=O)O` (H-Asp-Phe-OMe), for which the activity remaining is 104% (inactive).

With `CC[C@@H](CO)NCCN[C@@H](CC)CO`, the activity remaining was 102% (inactive).

For `O=C1OC2(c3ccc(O)cc3Oc3cc(O)ccc32)c2ccccc21`, the activity remaining was 111% (inactive).

As to `COc1ccc2c(c1)O[C@H]1c3ccc(OC)cc3OC[C@@H]21`, the activity remaining is 122% (inactive).

In the case of `CC1(C)C2CC[C@]3(C)C(C(=O)C=C4[C@@H]5C[C@@](C)(C(=O)O)CC[C@]5(C)CC[C@]43C)[C@@]2(C)CC[C@@H]1O` (stereo partly drawn), the activity remaining was 126% (inactive).
